Data from PubChem BioAssay (NCI).
This is part of a sample that, as a whole, favours compounds with a hit. Of some 79,000 tested, about 15% had one in any assay. Active and inactive are the calls of the source. No stated cut-off is given here; in the data, active means growth inhibition above about 70%; inactive means the rest.

Experiments:
[1] = NCI Yeast Anticancer Drug Screen. Data for the rad50 strain (AID 155);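 further: 0% = growth of vehicle-only cultures of the same strain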; details: S. cerevisiae rad50 strain growth inhibition, hits give high values
Procedure, shortened: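 Compounds were tested on a yeast strain with an engineered DNA damage repair alteration; the reported value is growth inhibition normalised to vehicle treatment.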

[2] = NCI Yeast Anticancer Drug Screen. Data for the mec2-1 strain (AID 157); details: S. cerevisiae mec2-1 strain, hits give high values
Procedure, shortened: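 Yeast mec2-1 mutant treated with compound. Readout: growth inhibition vs vehicle controls.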

[3] = NCI Yeast Anticancer Drug Screen. Data for the sgs1 mgt1 strain (AID 161);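 further: 0% = growth of cultures given vehicle only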; details: S. cerevisiae sgs1 mgt1 strain, hits give high values
Procedure, shortened: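 Genetically altered yeast, compound exposure, growth inhibition relative to vehicle.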

[4] = NCI Yeast Anticancer Drug Screen. Data for the cln2 rad14 strain (AID 165);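 further: 0% = growth equal to vehicle treated cultures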; details: S. cerevisiae cln2 rad14 strain, hits give high values
Procedure, shortened: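 cln2 rad14 yeast strain; compound exposure; growth inhibition read vs vehicle controls.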

[5] = NCI Yeast Anticancer Drug Screen. Data for the bub3 strain (AID 167); details: S. cerevisiae bub3 mutant strain, hits give high values
Procedure, shortened: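 Growth of a checkpoint-deficient yeast mutant is measured after compound exposure. Values represent inhibition relative to vehicle.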

[6] = NCI Yeast Anticancer Drug Screen. Data for the mlh1 rad18 strain (AID 175); details: S. cerevisiae mlh1 rad18 strain growth inhibition, hits give high values
Procedure, shortened: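 Yeast w/ defined DNA-repair lesions; compound exposure; growth vs vehicle controls → % inhibition.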

[7] = at 5.0 µM (retest, dose inferred, filed as 0.5)
[8] = at 50.0 µM (retest, dose inferred, filed as 5.0)

Measured: growth inhibition

CCC(c1cccc(O)c1)C(CC)c1cccc(O)c1 (configuration not stated)
active: [3]; [8] 76% | [4]; [8] 74% | [5]; [8] 88% | [6]; at 50.0 µM 92.8%
inactive: [1]; [7] 28% | [1]; [8] 55% | [1]; at 50.0 µM 57.2% | [2]; [7] 19% | [2]; [8] 67% | [2]; at 50.0 µM 60.9% | [3]; [7] 51% | [3]; at 50.0 µM 39.4% | [4]; [7] 50% | [4]; at 50.0 µM 48.9% | [5]; [7] 59% | [5]; at 50.0 µM 66.3% | [6]; [7] 17% | [6]; [8] 55%

CC(=O)c1ccc(OCc2ccccc2)cc1
inactive: [1]; [7] 1% | [1]; [8] -6% | [1]; at 50.0 µM -2.25% | [2]; [7] 1% | [2]; [8] 5% | [2]; at 50.0 µM -15.5% | [3]; [7] 16% | [3]; [8] -6% | [3]; at 50.0 µM -17.9% | [4]; [7] -3% | [4]; [8] 2% | [4]; at 50.0 µM 63.9% | [5]; [7] 2% | [5]; [8] 3% | [5]; at 50.0 µM 9.75% | [6]; [7] -3% | [6]; [8] -9% | [6]; at 50.0 µM 15.2%

CCCCCCCCOc1ccc(/C=C/C(C)=N/NC(N)=NC)cc1OC
inactive: [3]; at 50.0 µM 38.7%
active: [1]; [7] 98% | [1]; [8] 98% | [1]; at 50.0 µM 98.7% | [2]; [7] 98% | [2]; [8] 99% | [2]; at 50.0 µM 99% | [3]; [7] 82% | [3]; [8] 99% | [4]; [7] 72% | [4]; [8] 93% | [4]; at 50.0 µM 98.3% | [5]; [7] 97% | [5]; [8] 99% | [5]; at 50.0 µM 99% | [6]; [7] 99% | [6]; [8] 98% | [6]; at 50.0 µM 98.5%

CCCCCCCCCCCC(=O)N1CCCC1
inactive: [1]; [7] -1% | [2]; [7] -10% | [3]; [7] 3% | [3]; [8] 40% | [4]; [7] -3% | [5]; [7] -3% | [6]; [7] 7%
active: [1]; [8] 99% | [1]; at 50.0 µM 99.4% | [2]; [8] 100% | [2]; at 50.0 µM 99.5% | [3]; at 50.0 µM 96.8% | [4]; [8] 99% | [4]; at 50.0 µM 99.2% | [5]; [8] 99% | [5]; at 50.0 µM 99.5% | [6]; [8] 99% | [6]; at 50.0 µM 99.5%

S=c1[nH]c2ccc(Cl)cc2s1
inactive: [1]; [7] -22% | [1]; [8] 54% | [2]; [7] -2% | [2]; [8] 69% | [2]; at 50.0 µM 65.8% | [3]; [7] -13% | [4]; [7] -60% | [4]; [8] 31% | [5]; [7] -19% | [5]; at 50.0 µM 42% | [6]; [7] -19%
active: [1]; at 50.0 µM 72.9% | [3]; [8] 92% | [3]; at 50.0 µM 82.2% | [4]; at 50.0 µM 83.8% | [5]; [8] 77% | [6]; [8] 91% | [6]; at 50.0 µM 87.2%

O=S(=O)(Cl)c1ccc(Br)cc1
inactive: [1]; [7] 45% | [1]; at 50.0 µM 37.3% | [2]; [7] 68% | [2]; at 50.0 µM -4.55% | [3]; at 50.0 µM 0.15% | [4]; [7] 21% | [4]; at 50.0 µM -76.1% | [5]; at 50.0 µM 9.25% | [6]; [7] 28% | [6]; at 50.0 µM 0.55%
active: [1]; [8] 99% | [2]; [8] 100% | [3]; [7] 72% | [3]; [8] 99% | [4]; [8] 100% | [5]; [7] 84% | [5]; [8] 99% | [6]; [8] 99%

Cc1c2ccccc2c(C)c2c1ccc1ccccc12
active: [1]; [7] 73% | [1]; [8] 91% | [1]; at 50.0 µM 96.8% | [2]; [7] 93% | [2]; [8] 91% | [2]; at 50.0 µM 97.5% | [3]; [7] 93% | [3]; [8] 94% | [3]; at 50.0 µM 97.7% | [4]; [8] 91% | [4]; at 50.0 µM 83.4% | [5]; [7] 81% | [5]; [8] 93% | [5]; at 50.0 µM 94.3% | [6]; [7] 93% | [6]; [8] 91% | [6]; at 50.0 µM 98.1%
inactive: [4]; [7] 60%

O=S(=O)(O)N=Nc1ccc(O)cc1
inactive: [1]; [7] 65% | [2]; [7] 1% | [3]; [7] 17% | [4]; [7] -8% | [5]; [7] -12% | [6]; [7] 37%
active: [1]; [8] 98% | [1]; at 50.0 µM 91.5% | [2]; [8] 99% | [2]; at 50.0 µM 94.3% | [3]; [8] 98% | [3]; at 50.0 µM 93.2% | [4]; [8] 98% | [4]; at 50.0 µM 91% | [5]; [8] 98% | [5]; at 50.0 µM 92.8% | [6]; [8] 98% | [6]; at 50.0 µM 91.5%

Cc1c2c(c(C)c3ccncc13)S(=O)(=O)c1ccccc1-2
inactive: [2]; [7] 52% | [2]; [8] 69% | [2]; at 50.0 µM 36.2% | [3]; [7] 38% | [3]; [8] 65% | [3]; at 50.0 µM 55.3% | [4]; [7] 39% | [4]; [8] 36% | [4]; at 50.0 µM 28.9% | [5]; [7] 41% | [5]; [8] 33% | [5]; at 50.0 µM 55%
active: [1]; [7] 88% | [1]; [8] 87% | [1]; at 50.0 µM 94.3% | [6]; [7] 75% | [6]; [8] 85% | [6]; at 50.0 µM 79.9%
